# Publication PMC12136788
# Numbering of substitutions follows the chain as printed. In all, about 24,000 sequences were measured (“enrichment r”: median about 0.99, highest 2% from about 3.7 on). The full list was thinned out, with the highest values kept by preference.
# T1: UNK ZnF1-3 (human, UniProt Q9C0B0 31-174)
# T1 sequence: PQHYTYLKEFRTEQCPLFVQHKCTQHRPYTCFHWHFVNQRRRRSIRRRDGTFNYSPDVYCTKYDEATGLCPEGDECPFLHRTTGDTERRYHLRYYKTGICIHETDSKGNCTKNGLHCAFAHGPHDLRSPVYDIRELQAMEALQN
# B1: chr14:57521665:57521666:+_ENSMUSG00000021945_ENSMUST00000022511|mus_mus|FALSE|FALSE (ssRNA)
# RNA: GGGAGUUCUACAGUCCGACGAUCAACAACGUCAUCAUCAUCUUCUACUGAUGAGUUCUGAAACUUACUAGAUCUAGACACUAAAGGAUUAGGUGGGCCACUAAAUGAAUUUCCUACGUUCGUGAGACUAGUUGCCAUGGCUGUCAACAGAGGAUUGAGCAUCA
# B2: chr4:76721835:76721836:+_ENSG00000138768_ENST00000264904|hu_mus|hu_hu_hu_mus_True|58_108 (ssRNA)
# RNA: GGGAGUUCUACAGUCCGACGAUCGUUGGCUGGGGUUUUCUGAGACGCUCUGGAAUAUAACUCAUGUUUGCUAAUAAUCCUAGUUUCCUCUAUGAAAUUCUCUUUGCCAAUCCUCUUCUCUAUUAGUUGCUUUAGUUUCUCUUUCAACAGAGGAUUGAGCAUCA
# B3: chr12:48362563:48362564:+_ENSG00000134291_ENST00000256686|hu_mus|FALSE|FALSE (ssRNA)
# RNA: GGGAGUUCUACAGUCCGACGAUCUCCGUCAAGCCCUUCGAUAGACCCUUGCGGGGGAAACUGUAAUCACUUUGUAUGGGGAAGGAAAAGAAACGCCAAAAACUUUCCAAAAAGCGGGGGUGGGGUGAGGCGGGAGGGGGAGGUCAACAGAGGAUUGAGCAUCA
# B4: chr14:76904430:76904431:+_ENSMUSG00000022010_ENSMUST00000022587|mus_mus|mus_mus_mus_hu_True|48_88 (ssRNA)
# RNA: GGGAGUUCUACAGUCCGACGAUCUGCAGCCAAAAACACCCUCGUGGCGGGAGGGAGGGAACACCAGCAGCCUUGUAUAAGCUAGAUAAAACCGCCUGGCUUUCCGCAGCCCAGGGAGAAACAGAAAACGGCAGCCCUAAUUUACAACAGAGGAUUGAGCAUCA
# B5: chr14:76904430:76904431:+_ENSMUSG00000022010_ENSMUST00000022587|mus_mus|mus_mus_mus_hu_True|98_108 (ssRNA)
# RNA: GGGAGUUCUACAGUCCGACGAUCUGCUGGAAAAAAAAGAGAGAGGGAAAAAAAGAGGGAACACCAGCAGCCUUGUAUAAGCUAGAUAAAAUCUUCUGGCUUUCCGCAGCCCAGGGAGAAACAGAAAACGGCAGCCCUAAUUUACAACAGAGGAUUGAGCAUCA
# B6: chr14:76904430:76904431:+_ENSMUSG00000022010_ENSMUST00000022587|mus_mus|mus_mus_mus_hu_True|38_98 (ssRNA)
# RNA: B5 RNA with U27A, G29C, A30C, A36C, G97A, U101G, C104U
# B7: chr14:76904430:76904431:+_ENSMUSG00000022010_ENSMUST00000022587|mus_mus|mus_mus_mus_hu_True|98_98 (ssRNA)
# RNA: B5 RNA with U27A, G29C, A30C, A36C
# B8: chr14:76904430:76904431:+_ENSMUSG00000022010_ENSMUST00000022587|mus_mus|mus_mus_mus_hu_True|88_98 (ssRNA)
# RNA: B4 RNA with C38G, C39A, C40G, U41A, C42G, G43A, U44G, C91U, G93U, C94U
# B9: chr14:76904430:76904431:+_ENSMUSG00000022010_ENSMUST00000022587|mus_mus|mus_mus_mus_hu_True|48_98 (ssRNA)
# RNA: B5 RNA with U27A, G29C, A30C, A36C, U91C, U93G, U94C
# B10: chr14:76904430:76904431:+_ENSMUSG00000022010_ENSMUST00000022587|mus_mus|mus_mus_mus_hu_True|68_68 (ssRNA)
# RNA: GGGAGUUCUACAGUCCGACGAUCUGCAGCCAAAAACACCCUCGUGGAAAAAAAGAGGGAACACCAGCAGCCUGGUUUAAGCUAGAUAAAAUCUUCUGGCUUUCCGCAGCCCAGGGAGAAACAGAAAACGGCAGCCCUAAUUUACAACAGAGGAUUGAGCAUCA
# B11: chr7:148083511:148083512:+_ENSMUSG00000025487_ENSMUST00000026560|mus_mus|FALSE|FALSE (ssRNA)
# RNA: GGGAGUUCUACAGUCCGACGAUCCAAAUCCAGCACUCGCGGCUGCACCCACGUCAUGUGAACCCGCUUGUCCACCUCGUCUAUGCUGCCUCUCACCAGCCCCACCGAGAGUGCCUUCAUCACCAGCAACUCCACCUUGUUGACCAACAGAGGAUUGAGCAUCA
# B12: 104840732_104840852_1265_3pUTR_ENSMUSG00000021710_ENSMUST00000109315|mouse|control|control (ssRNA)
# RNA: GGGAGUUCUACAGUCCGACGAUCGACCACCUCAAUGGGAAAGUACUCCUUGAGGGACUCCUGGUCCACAGAGUACUUGAGCUCCUCUGUCUGGGUCAUGUAGUAAUGGAGGUCCCAUGCGUUGAUCUUCCCGUCGUAUGCAAACAACAGAGGAUUGAGCAUCA
# B13: chr15:63447868:63447869:-_ENSG00000185088_ENST00000411926|hu_hu|FALSE|FALSE (ssRNA)
# RNA: GGGAGUUCUACAGUCCGACGAUCCCCUUCUGUGAGUCUGGCCUUUCCUCCUGUAGGCUGGCACAACACUGUUGAACAACCUACACAAAGAACCACUGUCUGAGCAUGGCUGAAAACCGUGGUGAUCUUGUAGCAACCUGGACACAACAGAGGAUUGAGCAUCA
# B14: chr3:148479741:148479742:-_ENSMUSG00000028184_ENSMUST00000106128|mus_mus|motif|central (ssRNA)
# RNA: GGGAGUUCUACAGUCCGACGAUCACAAUGCAGGCCUACAGAAAAACAAAACAAAACAAAAACAAAAACCGGUAGGGCCCGGUUUACAGACUCAGUUCACCAACUGCCGCAAGGAACAUGGCCGGGAGGGAGGGUCUCUUGUUUCAACAGAGGAUUGAGCAUCA
# B15: chr2:175006660:175006661:-_ENSG00000138430_ENST00000344357|hu_mus|motif|central (ssRNA)
# RNA: GGGAGUUCUACAGUCCGACGAUCUAGAAUGGGCCCAAUCAUCUCCUCGUCCUUCAGCUGGAGCUCCUCGUGAAUUAUCUCGGUGUCUCGGAUGGGAUCUACACUUCCUUCAACAUGCGUGAUAUCAUCGUCUUCAAAAGCACGCAACAGAGGAUUGAGCAUCA
# B16: chr17:56552419:56552420:-_ENSMUSG00000013236_ENSMUST00000086828|mus_mus|mus_mus_mus_hu_False|38_98 (ssRNA)
# RNA: GGGAGUUCUACAGUCCGACGAUCAAAAAAUACACUAUAAAAAAAAAAUGAAAUGUCACGGGAUACAGUUACACUGAGAGUUUUAAAAGAAAGCUGGAAAAAAAAUGCAGCCCAGUGUCCCCAGGCUGCAGAGCGGGGAGGAGCCAACAGAGGAUUGAGCAUCA
# B17: chr17:56552419:56552420:-_ENSMUSG00000013236_ENSMUST00000086828|mus_mus|mus_mus_mus_hu_False|1_38 (ssRNA)
# RNA: B16 RNA with A38U, A39U, A138C, G139A, C143G
# B18: chr17:56552419:56552420:-_ENSMUSG00000013236_ENSMUST00000086828|mus_mus|mus_mus_mus_hu_False|38_88 (ssRNA)
# RNA: B16 RNA with A38U, A39U, U48A, G49A, A50G, U53A, G54A, U55A, C56A
# B19: chr17:56552419:56552420:-_ENSMUSG00000013236_ENSMUST00000086828|mus_mus|mus_mus_mus_hu_False|38_38 (ssRNA)
# RNA: B16 RNA with A38U, A39U
# B20: 154963464_154963584_1656_3pUTR_ENSMUSG00000042751_ENSMUST00000043313|mouse|control|control (ssRNA)
# RNA: GGGAGUUCUACAGUCCGACGAUCCUGGUUGGCAGAGAACCCACUCAAUGCUACUGGUCAGACACACAGCAUCAAGACCACGAUCAUCUGAAACCAGGGACUCAAAUUCUGAGAAACCCUACUCUUCCCAGACUUAUGUACCAGCAACAGAGGAUUGAGCAUCA
# B21: chr8:145151508:145151509:+_ENSG00000179091_ENST00000318911|hu_hu|FALSE|FALSE (ssRNA)
# RNA: GGGAGUUCUACAGUCCGACGAUCACCUUCCCGCAGUGACACCCCGGUGGGUGGCUCGCAGUAGCCCGUGAGCAGGGAGAAGACGUAGUCCUCACCACCAUGCCUAGCUCGCACGAUGUAGCUGAGGUCAGGGGGCAAUGCUCCCAACAGAGGAUUGAGCAUCA
# B22: 35238635_35241177_7885_CDS_ENSMUSG00000029104_ENSMUST00000080036|mouse|control|control (ssRNA)
# RNA: GGGAGUUCUACAGUCCGACGAUCCUGGCCCAGCUUGUAGCUCAUGUUGCCUGGCUCCCGCUCUGGGUUGAUCUGCAGCAGCAGCUUGUCAUGGCUGAUAAGAGCACCUGUAGUAGCUGGUAACAGAGAAGGGACAGGAUCCCACAACAGAGGAUUGAGCAUCA
# Biological target: T1, UNK ZnF1-3
# Assay: nsRBNS (natural sequence RNA bind-n-seq); RBNS binding buffer (assumed for nsRBNS): 25 mM Tris pH 7.5, 150 mM KCl, 3 mM MgCl2, 0.01% Triton X-100, 500 ug/ml BSA, 20 U/ml SUPERase-In, 4 C; UNK is unkempt and MSI1 is Musashi-1; names of the RNAs are library labels; protein concentration not given here; high values mean tight binding
row,Binder,binding signal
1,B1,1.09 enrichment R
2,B2,0.387 enrichment R
3,B3,2.36 enrichment R
4,B4,2.24 enrichment R
5,B5,3.93 enrichment R
6,B6,4.97 enrichment R
7,B7,4.46 enrichment R
8,B8,3.29 enrichment R
9,B9,3.64 enrichment R
10,B10,2.29 enrichment R
11,B11,0.937 enrichment R
12,B12,0.691 enrichment R
13,B13,0.955 enrichment R
14,B14,2.06 enrichment R
15,B15,0.77 enrichment R
16,B16,7.57 enrichment R
17,B17,5.3 enrichment R
18,B18,13.5 enrichment R
19,B19,5.93 enrichment R
20,B20,1.29 enrichment R
21,B21,1.01 enrichment R
22,B22,1.21 enrichment R
